Structures can show the parent of a compound that is named as a salt.
Legend:
Settings in all cases: treatment time: 24 h
A549-ACTB-RAB5A [1] = assay: lowest phenotypically active concentration; higher = less potent
Outline: (§1)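 Cells from fifteen gene-edited reporter lines (A549, HepG2 and WPMY1) were treated for 24 h at 0.3, 1, 3 or 9 µM and imaged live, four wells per condition. Features were normalised per well to solvent control wells. A condition deviated if ≥3 of 4 wells passed the 95th percentile of control Euclidean distances and was reproducible if its median replicate Pearson correlation beat the 95th percentile of non-replicates; phenotypic activity needed both.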

A549-CANX-COX4 [2] = assay: as above
Outline: as §1

A549-GM130-SQSTM1 [3] = assay: as above
Outline: as §1

A549-TP53BP1-CLTA [4] = assay: as above
Outline: as §1

A549-TUBA1B-RELA [5] = assay: as above
Outline: as §1

A549-ACTB-RAB5A [6] = assay: phenotypically active (imaging signature differs from DMSO and reproducible) at any of 0.3-9 uM (binary (1 = active, 0 = inactive)); higher = active
Outline: as §1

A549-CANX-COX4 [7] = assay: as above
Outline: as §1

A549-GM130-SQSTM1 [8] = assay: as above
Outline: as §1

A549-TP53BP1-CLTA [9] = assay: as above
Outline: as §1

A549-TUBA1B-RELA [10] = assay: as above
Outline: as §1

HepG2-ACTB-RAB5A = assay: as above
Outline: as §1

HepG2-CANX-COX4 = assay: as above
Outline: as §1

HepG2-GM130-SQSTM1 = assay: as above
Outline: as §1

HepG2-TP53BP1-CLTA = assay: as above
Outline: as §1

HepG2-TUBA1B-RELA = assay: as above
Outline: as §1

WPMY1-ACTB-RAB5A = assay: as above
Outline: as §1

WPMY1-CANX-COX4 = assay: as above
Outline: as §1

WPMY1-GM130-SQSTM1 = assay: as above
Outline: as §1

WPMY1-TP53BP1-CLTA = assay: as above
Outline: as §1

WPMY1-TUBA1B-RELA = assay: as above
Outline: as §1

Row | Compound | lowest phenotypically active concentration (A549-ACTB-RAB5A [1]) [µM] | lowest phenotypically active concentration (A549-CANX-COX4 [2]) [µM] | lowest phenotypically active concentration (A549-GM130-SQSTM1 [3]) [µM] | lowest phenotypically active concentration (A549-TP53BP1-CLTA [4]) [µM] | lowest phenotypically active concentration (A549-TUBA1B-RELA [5]) [µM] | phenotypically active (A549-ACTB-RAB5A [6]) | phenotypically active (A549-CANX-COX4 [7]) | phenotypically active (A549-GM130-SQSTM1 [8]) | phenotypically active (A549-TP53BP1-CLTA [9]) | phenotypically active (A549-TUBA1B-RELA [10]) | phenotypically active (HepG2-ACTB-RAB5A) | phenotypically active (HepG2-CANX-COX4) | phenotypically active (HepG2-GM130-SQSTM1) | phenotypically active (HepG2-TP53BP1-CLTA) | phenotypically active (HepG2-TUBA1B-RELA) | phenotypically active (WPMY1-ACTB-RAB5A) | phenotypically active (WPMY1-CANX-COX4) | phenotypically active (WPMY1-GM130-SQSTM1) | phenotypically active (WPMY1-TP53BP1-CLTA) | phenotypically active (WPMY1-TUBA1B-RELA)
1 | O=C(Nc1cccc(Cl)c1)Nc1ncc(CCNc2ncnc3ccsc23)s1 [SNS 314 mesylate] | ≤ 0.3 | ≤ 0.3 | ≤ 0.3 | ≤ 0.3 | ≤ 0.3 | 1 (active) | 1 (active) | 1 (active) | 1 (active) | 1 (active) | 1 (active) | 1 (active) | 1 (active) | 1 (active) | 1 (active) | 1 (active) | 1 (active) | 1 (active) | 1 (active) | 1 (active)
2 | N#Cc1c(C2CCNCC2)cc(-c2c(O)cccc2OCC2CC2)nc1N | 9 | 9 | 9 | 9 | 9 | 1 (active) | 1 (active) | 1 (active) | 1 (active) | 1 (active) | 1 (active) | 1 (active) | 1 (active) | 1 (active) | 1 (active) | 1 (active) | 1 (active) | 1 (active) | 1 (active) | 1 (active)
3 | O=C(CCCCCCC(=O)Nc1ccccc1)NO | ≤ 0.3 | 1 | 1 | 1 | 1 | 1 (active) | 1 (active) | 1 (active) | 1 (active) | 1 (active) | 1 (active) | 1 (active) | 1 (active) | 1 (active) | 1 (active) | 1 (active) | 1 (active) | 1 (active) | 1 (active) | 1 (active)
4 | CCC1=C[C@@H]2CN(C1)Cc1c([nH]c3ccccc13)[C@@](C(=O)OC)(c1cc3c(cc1OC)N(C)[C@H]1[C@@](O)(C(=O)OC)[C@H](OC(C)=O)[C@]4(CC)C=CCN5CC[C@]31[C@@H]54)C2 [vinorelbine] | ≤ 0.3 | ≤ 0.3 | ≤ 0.3 | ≤ 0.3 | ≤ 0.3 | 1 (active) | 1 (active) | 1 (active) | 1 (active) | 1 (active) | 1 (active) | 1 (active) | 1 (active) | 1 (active) | 1 (active) | 1 (active) | 1 (active) | 1 (active) | 1 (active) | 1 (active)
5 | COc1ccc(S(=O)(=O)Nc2cccnc2Nc2ccc(O)cc2)cc1 | 1 | 1 | 1 | 1 | 3 | 1 (active) | 1 (active) | 1 (active) | 1 (active) | 1 (active) | 1 (active) | 1 (active) | 1 (active) | 1 (active) | 1 (active) | 1 (active) | 1 (active) | 1 (active) | 1 (active) | 1 (active)
